We go through 39 compounds from PubChem BioAssay (NCATS).

SMILES strings stand for the structures. Records with an inconclusive call do not appear. Where a call stands in place of a potency, no number is given. Activity calls are given as the source filed them. Calls follow the shape of the full dose curve.
Potency is read from the fitted curve at half-maximal effect.

The assay deals with Nucleoprotein (Lymphocytic choriomeningitis virus (strain Armstrong)) (UniProt P09992). Put plainly: qHTS for Inhibitors of the Functional Ribonucleoprotein Complex (vRNP) of Lymphocytic Choriomeningitis Arenaviruses (LCMV): LCMV Primary Screen - GLuc reporter signal (AID 1347086). Also: nearly all actives have a fitted effect of over 70% in size. To be noted: LCMV minigenome vRNP cell assay, Gaussia luciferase reporter; series mostly up to 57.5 µM. For orientation: Quantitative high-throughput screening tests each substance at several concentrations.
Sequence of Nucleoprotein (Lymphocytic choriomeningitis virus (strain Armstrong)) (P09992 whole entry, looked up): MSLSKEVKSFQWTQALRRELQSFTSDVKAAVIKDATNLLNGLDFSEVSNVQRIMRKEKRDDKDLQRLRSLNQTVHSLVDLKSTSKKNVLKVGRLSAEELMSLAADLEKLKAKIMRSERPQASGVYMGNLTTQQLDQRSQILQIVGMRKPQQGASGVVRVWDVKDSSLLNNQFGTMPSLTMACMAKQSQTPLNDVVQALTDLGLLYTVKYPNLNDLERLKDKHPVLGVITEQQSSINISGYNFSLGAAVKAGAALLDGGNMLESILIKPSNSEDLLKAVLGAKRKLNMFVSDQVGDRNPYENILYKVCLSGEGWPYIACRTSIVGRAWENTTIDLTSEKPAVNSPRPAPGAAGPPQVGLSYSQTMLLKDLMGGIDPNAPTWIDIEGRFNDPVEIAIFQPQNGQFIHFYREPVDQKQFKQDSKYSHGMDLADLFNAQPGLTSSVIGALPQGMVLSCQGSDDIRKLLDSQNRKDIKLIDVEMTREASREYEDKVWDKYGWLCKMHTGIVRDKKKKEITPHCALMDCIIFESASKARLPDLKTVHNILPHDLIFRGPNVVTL
Take `COc1cc(C(=O)N2CCOCC2)cc(OC)c1OC`: the Potency result is “inactive”. For the compound `CCCC(=O)O[C@]1(C(=O)COC(=O)CC)CC[C@H]2[C@@H]3CCC4=CC(=O)CC[C@]4(C)[C@H]3[C@@H](O)C[C@@]21C`, the Potency result was “inactive”.

Turning to `NC1CCN(c2cccc(Cl)n2)CC1`, the Potency result was “inactive”.

In the case of `O=C(O)c1ccccc1OP(=O)(O)O`, the Potency result is “inactive”. As to `Cc1noc(NS(=O)(=O)c2ccc(N)cc2)c1C`, the Potency result is “inactive”.

Turning to `CCCCN(CCCC)CCCOC(=O)c1ccc(N)cc1`, the Potency entry is “inactive”. As to `CCc1cc(S(=O)(=O)O)c2cc(C(C)C)cccc1-2`, the Potency result was “inactive”. With `O=C(O)CCCCC1CCSS1` (centres undefined), the Potency entry was “inactive”. On to `CC1CCc2c(N3CCC(O)CC3)c(F)cc3c(=O)c(C(=O)O)cn1c23` (centres undefined), for which the Potency result is “inactive”.

Regarding `CO[C@H]1C[C@@H]2CC[C@@H](C)[C@@](O)(O2)C(=O)C(=O)N2CCCC[C@@H]2C(=O)O[C@H]([C@H](C)C[C@@H]2CC[C@H](OCCO)[C@H](OC)C2)CC(=O)[C@H](C)C=C(C)[C@@H](O)[C@@H](OC)C(=O)[C@H](C)C[C@H](C)C=CC=CC=C1C`, the Potency was 0.544 µM (active).

Take `CC(=O)OCC(=O)[C@H]1CC[C@H]2[C@@H]3CCC4=CC(=O)CC[C@]4(C)[C@H]3CC[C@]12C`: the Potency result was “inactive”. In the case of `CO[C@]12C[C@@H](COC(=O)c3cncc(Br)c3)CN(C)[C@@H]1Cc1cn(C)c3cccc2c13`, the Potency entry is “inactive”. The result for `CCN(CC)CC(=O)Oc1ccc(NC(C)=O)cc1` reads “inactive”. With `CC[C@H](C)C(=O)O[C@H]1C[C@H](O)C=C2C=C[C@H](C)[C@H](CC[C@@H](O)C[C@@H](O)CC(=O)O)[C@H]21`, the Potency entry was “inactive”.

`CC(=O)N(c1onc(C)c1C)S(=O)(=O)c1ccc(N)cc1`: the Potency entry is “inactive”. As to `Cc1c(C(=O)NCCO)[n+](=O)c2ccccc2n1[O-]`, the Potency result is “inactive”. The result for `COc1ccnc(CS(=O)c2nc3ccc(OC(F)F)cc3[nH]2)c1OC` (centres undefined) reads “inactive”; that for `COC(=O)c1cc(Cl)c(NC(C)=O)cc1OC`, “inactive”. Turning to `C[C@@H](CN1CC(=O)NC(=O)C1)N1CC(=O)NC(=O)C1`, the Potency result is “inactive”. For `O=c1[nH]c(=O)n([C@H]2CCCO2)cc1F`, the Potency result was “inactive”. Regarding `CC(=O)OCC(=O)[C@@]1(O)[C@H](C)C[C@H]2[C@@H]3CCC4=CC(=O)C=C[C@]4(C)[C@@]3(F)[C@@H](O)C[C@@]21C`, the Potency result was “inactive”. `CCOC(=O)[C@H](CCc1ccccc1)N[C@@H](C)C(=O)N1[C@H](C(=O)O)C[C@H]2CCCC[C@@H]21`: the Potency entry is “inactive”. The entry for `CC(=O)OCC1=C(C(=O)O)N2C(=O)[C@@H](NC(=O)Cc3cccs3)[C@H]2SC1` is “inactive”. On to `O=C(CN1CCNCC1)NC1CCCCC1`, for which the Potency result was “inactive”.

Take `CCCCCCCCCCCCOCCO`: the Potency result was “inactive”. Consider `NC(=S)N/N=C/c1cccnc1`, for which the Potency entry is “inactive”.

As for `COc1ccc2cc([C@H](C)C(=O)O)ccc2c1`, the Potency result is “inactive”. For the compound `CCCNC(C)C(=O)Nc1ccccc1C` (centres undefined), the Potency entry is “inactive”. The result for `OC1(c2ccccc2)CCNCC1` reads “inactive”; that for `COc1ccc(C2C(=O)c3ccccc3C2=O)cc1`, “inactive”; that for `CCCCCCCCCCCCSCCOCCO`, “inactive”. As for `C[C@@H]1CN(c2c(F)c(F)c3c(=O)c(C(=O)O)cn(C4CC4)c3c2F)C[C@H](C)N1`, the Potency result is “inactive”. The entry for `CC(=O)NC(=O)c1ccccc1O` is “inactive”. The entry for `O=C(O)c1c(O)c(-c2ccccc2)nc2ccccc12` is “inactive”. The entry for `CCC(Cc1c(I)cc(I)c(N)c1I)C(=O)O` (centres undefined) is “inactive”; for `NC(=O)c1cccnc1` it is “inactive”; for `CC1(C)O[C@H]2CC(=O)OC[C@]23[C@H]2CC[C@@]4(C)[C@H](c5ccoc5)OC(=O)[C@H]5O[C@]54[C@]2(C)C(=O)C[C@@H]13` it is “inactive”. For the compound `CC[N+](C)(CC)CCOC(=O)C1c2ccccc2Oc2ccccc21`, the Potency result is “inactive”. On to `NS(=O)(=O)c1ccc(C(=O)O)cc1`, for which the Potency result is “inactive”.
